# Source: PubChem BioAssay (NCATS)
# Inconclusive results are not listed. Active and inactive are the calls of the source. The call rests on the fitted dose curve; in most records, active means well fitted inhibition curve with a large enough effect; inconclusive means small, poorly fitted or top-dose-only effect; inactive means no such curve, though single readings can be large or run the other way. Non-standard residues stand in square brackets, D forms with d. Residues, ends and D or L forms follow the SMILES beside them. *: point of attachment. Nva = CCC[C@H](N)C(=O)O; Cbz = O=C(OCc1ccccc1)*
# Experiment: BET inhibitor-based combinations targeting novel dependencies in MECOM-rearranged (r) AML: MV-4-11 cell line (AID 2202233); further: nearly all actives have a fitted effect of over 45% in size
# Details: MV-4-11 AML viability, CellTiter-Glo luminescence, 48 h; series mostly up to 46 µM; viability, % of control: at the top concentration
# Source text: Ecotropic viral insertion site 1 (EVI1) is located on chromosome 3q26.2 as part of the MECOM (MDS and EVI1 complex) locus. Under normal hematopoiesis, EVI1 is a regulator of hematopoietic stem cell maintenance and self-renewal and EVI1 levels decrease as the cells differentiate. In approximately 5-10% of de novo acute myeloid leukemia (AML) EVI1 is aberrantly expressed, including Chromosomal inv(3)(q21;q26.2) or t(3;3)(q21;q26.2) alterations (MECOM-r) that account for about 50% of AML with EVI1 overexpression 31. AMLs with high levels of EVI1 have a poor prognosis and an overall survival time averaging between 10-14 months. EVI1 overexpression confers resistance in leukemia cells, highlighting the need to develop new targeted therapies for EVI1 overexpressing AMLs. Here, we performed an unbiased chemical drug screening by evaluating the single agent activity of a collection of 2,480 oncology-focused, approved and investigational drugs (NCATS Mechanism Interrogation Plates, MIPE v5.0) against a panel of seven AML cell lines. These included four MECOM-r cell-lines (AML-191, AML-194, UCSD-AML1 and HNT-34) and three non-MECOM-r AMLs (MV4-11, OCI-AML3 and SET-2). Exploiting the mechanistic redundancy built in the library, we identified target-level sensitivities in MECOM-r AML cells and relative activity as compared to other AML subtypes.
# A collection of 2480 mechanistically annotated dugs (MIPE v5.0) was used to screen four 3q26.2 rearranged AML cell lines and three non-3q26.2 rearranged AML cell lines. This library purposely exploits redundancy by including multiple inhibitors of key onco-targets, while simultaneously encompassing mechanistic diversity, targeting more than 800 distinct mechanisms of action. Briefly, cells were seeded in 5 uL of growth media using a Multidrop Combi dispenser into 1536 well white polystyrene tissue culture treated plates (Corning) at a density of 500cells/well. For each cell-line, for each of the 2480 drugs in MIPE v5.0 library, an 11-point dose curve was generated via a 1536 pin-tool. Plates were incubated for 48 hr at standard incubator conditions, covered by a stainless steel gasketed lid to prevent evaporation. Cell viability was determined by luminescence based, Cell Titer Glo assay (Promega). In detail, 3 uL of Cell Titer Glo were added to each well and plates were incubated at room temperature for 15 min with a stainless-steel lid in place. Luminescence readings were taken using a Viewlux (PerkinElmer) with a 2 s exposure time per plate. Compound dose-response curves were normalized to DMSO and empty well controls on each plate. Quantitative drug activity data from dose-response curves was determined utilizing area Under the Curve (AUC) and Z-transformed AUC (Z-AUC, a mean-centering transformation applied to each individual cell-line screened).
# Potency means the concentration at half of the fitted maximal effect.
Structure (SMILES),"viability, % of control",Potency
CCCCN(CCCC)CC(O)c1cc(Cl)cc2c1-c1ccc(Cl)cc1/C2=C/c1ccc(Cl)cc1 (stereo not given),125% (inactive),
C[C@H]1COc2c(N3CCN(C)CC3)c(F)cc3c(=O)c(C(=O)O)cn1c23,107% (inactive),
O=C(O)CSCC(=O)NC1CCSC1=O (stereo not given),90.5% (inactive),
CCCCOc1c(C(=O)c2c(F)cc(C)cc2F)cnc2n[nH]cc12,,1.48 µM (active)
CC1=C(/C=C/C(C)=C/C=C/C(C)=C/C(=O)O)C(C)(C)CCC1,,0.59 µM (active)
CCC[C@@H](C=O)NC(=O)[C@H](CC(C)C)NC(=O)[C@H](CC(C)C)NC(=O)OCc1ccccc1 (Cbz-Leu-Leu-[Nva]-aldehyde),,2.95 µM (active)
COC1CCN(C(=O)c2cc(Cc3n[nH]c(=O)c4ccccc34)ccc2F)CC1,,16.6 µM (active)
CC(C)C(=O)Nc1ncc(-c2cc(C(F)F)nn2-c2c(Cl)cccc2Cl)s1,,20.9 µM (active)
CCCCNc1cc(C(=O)O)cc(S(N)(=O)=O)c1Oc1ccccc1,132% (inactive),
O=C(NNc1ccccc1)c1ccncc1,109% (inactive),
CC1c2ccccc2CN1NC(=O)c1ccc(Cl)c(S(N)(=O)=O)c1 (stereo not given),96.9% (inactive),
C=Cc1c(C)c2cc3nc(cc4[nH]c(cc5nc(cc1[nH]2)C(C)=C5CCC(=O)O)c(CCC(=O)OC)c4C)[C@@]1(C)C3=CC=C(C(=O)OC)[C@H]1C(=O)OC,,26.3 µM (active)
Cc1ccc(S(=O)(=O)N[C@@H](Cc2ccccc2)C(=O)CCl)cc1,,13.2 µM (active)
O=c1cc(N2CCOCC2)oc2c(-c3cccc4c3sc3ccccc34)cccc12,,4.17 µM (active)
Nc1ccn([C@@H]2O[C@H](CO)[C@@H](O)C2(F)F)c(=O)n1,,0.0059 µM (active)
COC1CCC(N(C(=O)C2CCC(C)CC2)c2cc(C3=CCCCC3)sc2C(=O)O)CC1 (stereo not given),95.9% (inactive),
COCCCOc1cc(C[C@@H](C[C@H](N)[C@@H](O)C[C@H](C(=O)NCC(C)(C)C(N)=O)C(C)C)C(C)C)ccc1OC,115% (inactive),
O=C(Nc1cccc(C(F)(F)F)c1)Nc1cc(S(=O)(=O)NC2CC2)ccc1-c1ccsc1,,26.3 µM (active)
CC(=O)c1cnc2ccc(-c3cc(Cl)c(O)c(Cl)c3)nc2c1NC1CCC(CN(C)C)CC1 (stereo not given),,0.0171 µM (active)
Cc1cc(C(C)(C)C)c(O)c(C)c1CC1=NCCN1,99.9% (inactive),

Structure (SMILES),"viability, % of control",Potency
CO[C@@H]1[C@H](N(C)C(=O)c2ccccc2)C[C@H]2O[C@]1(C)n1c3ccccc3c3c4c(c5c6ccccc6n2c5c31)C(=O)NC4,,0.0934 µM (active)
Cc1ccc(C(=O)Nc2ccc(CN3CCN(C)CC3)c(C(F)(F)F)c2)cc1C#Cc1cnc2cccnn12,,0.0263 µM (active)
Cc1[nH]c(/C=C2\C(=O)Nc3ccc(S(=O)(=O)N(C)c4cccc(Cl)c4)cc32)c(C)c1C(=O)N1CCN(C)CC1,,4.68 µM (active)
Cc1c(NC(=O)c2cc3c(s2)CCCC3)cccc1-c1cn(C)c(=O)c(Nc2ccc(C3C(=O)N(C)CCN3C)cc2)n1 (stereo not given),,16.6 µM (active)
CN1CCN(c2ccc(OC(F)(F)F)c(Nc3ncc4c(n3)-c3c(c(C(N)=O)nn3CCO)CC4)c2)CC1,,0.0934 µM (active)
Cc1cccc(-c2nn3c(c2-c2ccnc4ccc(C(N)=O)cc24)CCC3)n1,130% (inactive),
O=C(CCCCCCC(=O)Nc1cccnc1)NO,,2.35 µM (active)
Cn1cnc(-c2cc3nccc(Oc4ccc(NC(=S)NC(=O)Cc5ccccc5)cc4F)c3s2)c1,,0.105 µM (active)
COc1cc(OC2CCN(C)CC2)ccc1Nc1ncc2c(n1)n(C1CCCC1)c(=O)n2C,,3.32 µM (active)
N#Cc1ccnc(Nc2cc(C3CCN(C4COC4)CC3)cc(N3CCC(F)(F)C3)n2)c1,,0.235 µM (active)
CO[C@@H]1[C@@H](OC(N)=O)[C@@H](O)[C@H](Oc2ccc3c(O)c(NC(=O)c4ccc(O)c(CC=C(C)C)c4)c(=O)oc3c2C)OC1(C)C,147% (inactive),
Cc1nc(N)ncc1-c1nc(N2CCOCC2)c2sc(C(C)(C)O)cc2n1,,4.17 µM (active)
Clc1ccc(Cn2c(CN3CCCC3)nc3ccccc32)cc1,,20.9 µM (active)
Cc1nc([C@](C)(O)CO)sc1-c1cnc(N)c(O[C@H](C)c2cc(F)ccc2-n2nccn2)c1,,6.61 µM (active)
Nc1ncnc2c1ncn2[C@@H]1O[C@H](CO)[C@@H](O)[C@@H]1O,104% (inactive),
CC1=C(CO)C(=O)O[C@@H]([C@@H](C)[C@H]2CC[C@H]3[C@@H]4C[C@H]5O[C@]56[C@@H](O)C=CC(=O)[C@]6(C)[C@H]4CC[C@]23C)C1,,0.662 µM (active)
COc1cc(Nc2nc3ccccc3nc2NS(=O)(=O)c2ccc(NC(=O)c3ccc(C)c(OC)c3)cc2)cc(OC)c1,110% (inactive),
CC(C)N(C[C@H]1O[C@@H](n2cnc3c(N)ncnc32)[C@H](O)[C@@H]1O)C1CC(CCc2nc3ccc(C(C)(C)C)cc3[nH]2)C1 (stereo not given in full),,6.61 µM (active)
Cc1ccccc1N1C(=O)c2cc(S(N)(=O)=O)c(Cl)cc2NC1C (stereo not given),119% (inactive),
COc1ccc(Cl)c(Nc2ncnc3cc(OCC4CCN(C)CC4)c(OC)cc23)c1,,5.9 µM (active)
